Test [1] is described as follows: qHTS drug screen for cell cycle checkpoint inhibitors in PARPi-resistant BRCA-mutant ovarian cancer cell lines. (AID 1963452). The note with it: PEO1/OlaR viability, CellTiter-Glo luminescence, 96 h, stronger effect = lower value. The essentials:
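PEO1, PEO4 and PEO1/OlaR ovarian cancer cells, 600 per well, exposed 96 h at 37C to a dilution series. Viability read by CellTiter-Glo luminescence, normalized to DMSO and empty wells; activity summarized as Z-AUC.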
(Quantitative high-throughput screening tests each substance at several concentrations.)

Test [2] is described as follows: qHTS for identification of novel therapeutic agents for treatment of microphthalmiaassociated transcription factor (MiT) renal cell carcinoma (RCC) (AID 1963991).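 Also: curves scaled with 100% = DMSO viability and 0% = empty wells.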 The conditions noted are these: CellTiter-Glo, 48 h, stronger effect = lower value. In short, it runs like this: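 UOK109/UOK124/UOK145 (TFE3 fusions, three partners); 500 cells/well; MIPE v4.0, 1912 cpds, 11 conc.; 48 h, 37 C; CellTiter-Glo, 15 min RT; lum. Norm.: DMSO 100%, empty 0%.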

The mark [3] stands for this setting: measured here: PEO1 parental Z-AUC.
[4] abbreviates: TFE3-RCC UOK109 viability, measured here: UOK109 Z-AUC.
[5] abbreviates: TFE3-RCC viability, measured here: UOK124 Z-AUC.
Setting [6] is: TFE3-RCC viability, measured here: UOK145 Z-AUC.

Experimental findings from PubChem BioAssay (NCATS) are described below.

Inconclusive results are not listed. The source made the active and inactive calls. Calls follow the shape of the full dose curve.

As for `O=c1[nH]c(-c2ccc(C(F)(F)F)cc2)nc2c1CSCC2`, the Z-AUC was 0.604 (inactive) in test [1], 0.431 in test [1] (setting [3]) and 0.432 in test [1] (measured here: PEO4 Z-AUC).
As for `CCCS(=O)(=O)Nc1ccc(F)c(C(=O)c2c[nH]c3ncc(-c4ccc(Cl)cc4)cc23)c1F`, the Z-AUC in test [1] was 0.0673 (inactive); in test [1] (setting [3]) it was -0.745; in test [1] (measured here: PEO4 Z-AUC), -0.427.
As to `CNC(=O)c1ccc(C)c(-n2c(C)cc(OCc3ccc(F)cc3F)c(Br)c2=O)c1`, the Z-AUC in test [1] is -0.231 (inactive); in test [1] (setting [3]), -0.585; in test [1] (measured here: PEO4 Z-AUC), -0.46. For the same compound, the z-score in test [2] (setting [4]) is 0.451; in test [2] (setting [5]), 1.43; in test [2] (setting [6]), 0.519.
Regarding `CCC(C)N(C)C(=O)c1cc2ccccc2c(-c2ccccc2Cl)n1` (stereo not given), the figures for the Z-AUC in test [1], in test [1] (setting [3]) and in test [1] (measured here: PEO4 Z-AUC) were -0.72 (inactive), -0.771 and -0.805, respectively. The z-score was 0.652 in test [2] (setting [4]), 0.425 in test [2] (setting [5]) and -0.135 in test [2] (setting [6]).
In the case of `CN(C)C(=O)c1ccc(S(=O)(=O)c2ccc(NC(=O)[C@@](C)(O)C(F)(F)F)c(Cl)c2)cc1`, the Z-AUC is 0.422 (inactive) in test [1], -0.221 in test [1] (setting [3]) and 0.763 in test [1] (measured here: PEO4 Z-AUC).
Consider `Cn1cnc2c(F)c(Nc3ccc(Br)cc3Cl)c(C(=O)NOCCO)cc21`, for which the values for the Z-AUC in test [1], in test [1] (setting [3]) and in test [1] (measured here: PEO4 Z-AUC) were 0.189 (inactive), 0.0472 and -0.246, respectively.
The corresponding values for `CN(C)c1ccc(C2Nc3ccc4ccccc4c3C3=C2C(=O)CC(C)(C)C3)cc1Br` (stereo not given) are -0.197 (inactive), -0.276 and 0.333.
On to `c1ccc([C@H]2CN3CCSC3=N2)cc1`, for which the Z-AUC is -0.761 (inactive) in test [1], -0.401 in test [1] (setting [3]) and -0.638 in test [1] (measured here: PEO4 Z-AUC). Moreover, the z-score is 0.343 in test [2] (setting [4]), 0.703 in test [2] (setting [5]) and 0.523 in test [2] (setting [6]).
With `COc1cc(Oc2ccnc3cc(OC)c(OC)cc23)ccc1NC(=O)NC(C)c1nccs1` (stereo not given), the results for the Z-AUC in test [1], in test [1] (setting [3]) and in test [1] (measured here: PEO4 Z-AUC) were -0.894 (inactive), -0.402 and -0.764, respectively.
As for `COc1nc(-c2ccc3c(c2)OCO3)n(-c2ccc(NC(=O)CSc3ccccc3)cc2)n1`, the Z-AUC in test [1] is 1.83 (inactive); in test [1] (setting [3]), 1.23; in test [1] (measured here: PEO4 Z-AUC), 1.19. In addition, the z-score in test [2] (setting [4]) is 0.687; in test [2] (setting [5]), 0.0138; in test [2] (setting [6]), 0.717.
On to `COc1ccc(CC2=NN3C([C@@H](CCc4ccccc4)[C@@H](C)O)=NC(C)C3C(=O)N2)cc1OC` (stereo not given in full), for which the Z-AUC in test [1] was -0.34 (inactive); in test [1] (setting [3]), 0.752; in test [1] (measured here: PEO4 Z-AUC), 0.704. Further, the z-score in test [2] (setting [4]) is 1.24; in test [2] (setting [5]), 0.967; in test [2] (setting [6]), 0.717.
Consider `O=C(C1CC1)N1CC[C@@H](Cn2c(-c3ccc(-c4ccc5occc5c4)cc3)nc3cnccc32)C1`, for which the values for the Z-AUC in test [1], in test [1] (setting [3]) and in test [1] (measured here: PEO4 Z-AUC) were 0.419 (inactive), 0.824 and 0.902, respectively. The z-score in test [2] (setting [4]) turned out to be 0.57; in test [2] (setting [5]) it was 0.377; in test [2] (setting [6]), 0.609.
For the compound `CC(C)OC(=O)C1=CN(C(=O)c2ccc(F)c(F)c2)CC(C)(C)c2c1[nH]c1ccccc21`, the Z-AUC was -0.655 (inactive) in test [1], 1.12 in test [1] (setting [3]) and 0.385 in test [1] (measured here: PEO4 Z-AUC). Also, the z-score was 0.178 in test [2] (setting [4]), 0.0335 in test [2] (setting [5]) and -0.0962 in test [2] (setting [6]).
In the case of `OC(CCN1CCCCC1)(c1ccccc1)C1CC2C=CC1C2` (stereo not given), the Z-AUC in test [1] is -0.614 (inactive); in test [1] (setting [3]), -0.36; in test [1] (measured here: PEO4 Z-AUC), -0.607. Moreover, the z-score turned out to be 0.676 in test [2] (setting [4]), 0.56 in test [2] (setting [5]) and 0.997 in test [2] (setting [6]).
In the case of `COc1cc(Nc2ncc3c(n2)-c2ccc(Cl)cc2C(c2c(F)cccc2OC)=NC3)ccc1C(=O)O`, the Z-AUC is -0.756 (inactive) in test [1], -0.991 in test [1] (setting [3]) and -1.47 in test [1] (measured here: PEO4 Z-AUC).
The corresponding values for `O=C1[C@H](Cc2ccc(O)cc2)N2C(=O)CCN(C(=O)NCc3ccccc3)[C@H]2CN1Cc1cccc2ccccc12` are 0.428 (inactive), 0.318 and 0.0223.
For the compound `Nc1nccc(-c2ccc3noc(-c4ccc(Cl)cc4)c3c2)n1`, the Z-AUC in test [1] is 0.305 (inactive); in test [1] (setting [3]), 0.344; in test [1] (measured here: PEO4 Z-AUC), 0.149.
